The structures appear in SMILES notation.

The test system of this assay is HepG2. As to the kind of experiment: GSK_TCMDC: Percent inhibition of human HepG2 cell line. Test compounds present at 10uM. It counts as functional.
For `O=C(Nc1ccc(C(=O)N2CCN(CCN3CCN(c4cccc(C(F)(F)F)c4)CC3)CC2)cc1)c1ccc(C(F)(F)F)cc1`, the Inhibition (usually the percentage by which the read-out fell short of the control) was determined as 39%. In the case of `CN(C)CCCOc1cc(NC(=O)Nc2ccc(-c3ccncc3)c3ccccc23)ccc1I.Cl`, the Inhibition is 46%. For `CCSc1ccc(C)cc1CON1C(N)=NC(N)=NC1(C)C.Cl` the value was 66%; for `C=CCNC(=O)CCCNC(=N)N.Cl`, 0%. The compound `CCN(c1cc(C)nc(Nc2ccc(Cl)cc2)n1)[C@H]1CCN(Cc2ccccc2)C1` displayed an Inhibition of 46%. The compound `O=C(CCCCCNC(=O)c1ccc(O)c(-c2cccc(C(F)(F)F)c2)c1)NCCN1CCCCC1` gave an Inhibition of 0%. As for `O=C(NC1CCCC1)c1ccc(N2CCC(NCc3cccc(C(F)(F)F)c3)CC2)cc1`, the Inhibition worked out at 11%.

`CC(=O)N1N=C(c2ccc(F)cc2)Sc2c1nc(-c1ccccc1)n2C(C)=O` displayed an Inhibition of 0%. Consider `O=C(NC1CC1)c1ccc(Cn2c(SCc3cccc(Cl)c3)nc3ccccc3c2=O)cc1`, for which the Inhibition was determined as 2%.

Regarding `CN1Cc2cc(NC(=O)/C=C/c3ccccc3Cl)ccc2C(C)(C)C1.Cl`, the Inhibition is given as 12%.

As for `CN1CCCC(COc2cc3c(cc2Br)CCN3C(=O)Nc2ccc(-c3ccncc3)c(Cl)c2)C1` (stereo not given), the Inhibition is 99%. For `Cc1cccc2nc(-c3ccc(-c4cccc(NC(=O)c5cncn5C)c4)s3)[nH]c12` the value was 13%. For `Cc1nn(CC(C)C)c2sc(C(=O)N3CCN(S(=O)(=O)c4ccc(C#N)cc4)CC3)cc12`, the Inhibition stood at 14%.

The compound `O=C(Nc1ccc2ccccc2c1)N(CCCn1ccnc1)Cc1csc(-c2ccc(CNCc3ccccc3)cc2)n1.O=C(O)C(F)(F)F` yielded an Inhibition of 10%. `O=C(CCN(Cc1ccco1)c1nc(-c2ccc(F)cc2)nc2ccccc12)NC1CC1` gave an Inhibition of 0%.

As to `COc1cc(C)c(NC(=O)c2cccc3c(=O)c(C)c(-c4ccccc4)oc23)cc1OC`, the Inhibition was 96%. The compound `O=C(/C=C/c1c(Cl)cccc1Cl)NC1CCC(CN2CCC(c3c[nH]c4ccncc34)CC2)CC1` (stereo not given) yielded an Inhibition of 78%.

`COc1ccc(Nc2ncc(Cl)c(Nc3cccnc3C(N)=O)n2)cc1N1CCN(C)CC1.Cl` returned an Inhibition of 77%. As to `COc1cc(NC(=O)c2cccs2)c(OC)cc1NC(=O)Nc1cccc(Cl)c1`, the Inhibition came out at 5%. `Cc1ccc(-c2cc(C(=O)Nc3ccc(S(=O)(=O)N4CC(C)OC(C)C4)cc3)[nH]n2)c(O)c1` (stereo not given) showed an Inhibition of 16%.

`CC(=O)c1cccc(NC(=O)c2ccc(Cl)c(S(=O)(=O)N3CCc4ccccc43)c2)c1` displayed an Inhibition of 13%. Turning to `O=C(O)C(F)(F)F.c1cc(OCCN2CCCC2)ccc1CNC1CCN(CC2CCCCC2)CC1`, the Inhibition was determined as 15%. `Cn1cccc1C(=O)C(=O)Nc1ccc(-c2ccc(-c3nc4cc(F)ccc4[nH]3)cc2)cc1` had an Inhibition of 44%. For the compound `CC(C)CCNC(=O)C1Cc2c([nH]c3ccc(Br)cc23)C2(CCN(CCc3ccccc3)CC2)N1` (stereo not given), the Inhibition is recorded as 25%. On to `O=C1C(c2ccccc2)=C(Nc2ccc([N+](=O)[O-])cc2)c2ccccc21`, for which the Inhibition came out at 0%. For `Cl.OCCNc1nc(Nc2ccc(F)cc2)nc2ccccc12`, the Inhibition came out at 10%. `CCNC(=O)NC1CCN(Cc2c(-c3cccs3)nc3ccccc3c2C(=O)N[C@@H](C)C2CCCCC2)CC1` yielded an Inhibition of 0%.

The compound `CN=c1nc(NN=Cc2ccccc2Cl)[nH]c(=Nc2cccc(C(F)(F)F)c2)[nH]1.Cl` registered an Inhibition of 12%.

In turn, `c1ccc(C(c2ccccc2)N2CCN(C(c3cccnc3)c3nnnn3C3CCCC3)CC2)cc1` (stereo not given) displayed an Inhibition of 4%. The compound `O=C(NCc1cccc(C(F)(F)F)c1)[C@@H]1CCCN1C(=O)c1ccc(O)c(-c2ccc(Cl)c(Cl)c2)c1` yielded an Inhibition of 0%. In turn, `CC(C)CNCc1ccc(-c2cccc(CN(CCCN3CCN(C)CC3)C(=O)/C=C/c3ccccc3)c2)cc1.O=C(O)C(F)(F)F` returned an Inhibition of 43%.

`CC1(C)C(N(O)C(=O)Nc2ccc(Cl)c(Cl)c2)N(c2ccc(Cl)c(Cl)c2)C(=O)N1CCc1ccccc1` (stereo not given) returned an Inhibition of 10%. Turning to `CN(C)Cc1cccc2nc(-c3csc(Cc4cc(Cl)ccc4OCc4ccccc4)n3)[nH]c12`, the Inhibition is 14%. Compound `CC(C)c1nc(N2CCN(C(=S)NCc3ccccc3)CC2)c(C#N)c2c1COC(C)(C)C2` came in with an Inhibition of 0%. `Br.C/C=C/C=C/C1=NCCc2cc(OCCC)ccc21` yielded an Inhibition of 0%. For `COc1ccc(NC(=O)C2c3ccccc3C(=O)N(C3CCCC3)C2c2cccs2)cc1` (stereo not given) the value was 0%; for `O=C(Nc1ccc(-c2ccccc2)cc1)Nc1cccc(OCCN2CCCC2)c1.O=C(O)C(F)(F)F`, 11%. For `Cc1cccc2nc(-c3cccc(-c4cccc(CN5CCN(c6ccncc6)CC5)c4)c3)[nH]c12.O=C(O)C(F)(F)F` the value was 47%. In turn, `Cc1ccccc1Nc1cc(Nc2ccccc2C)c2ccccc2n1` registered an Inhibition of 28%. `N#Cc1ccc(Sc2nnc(-c3ccccc3Cl)n2CC2CCCCC2)cc1[N+](=O)[O-]`: the Inhibition is on record as 30%.

Values taken from ChEMBL document CHEMBL1157539, “Thousands of chemical starting points for antimalarial lead identification” (Nature, 2010).
